From PubChem BioAssay
Rows were chosen to be rich in hits. Some 3.5% of all compounds tested hit in one or more screens of this group.
MITF primary = MITF inhibitors, primary screen, biochemical, AlphaScreen, human | Microphthalmia-associated transcription factor (Homo sapiens), O75030 | AlphaScreen MITF homodimerization, bead proximity signal | inhibition, % at 2.6 µM | 0.91% of 650,000 active; in the data active = inhibition above about 50%
Target sequence (O75030 whole entry, looked up): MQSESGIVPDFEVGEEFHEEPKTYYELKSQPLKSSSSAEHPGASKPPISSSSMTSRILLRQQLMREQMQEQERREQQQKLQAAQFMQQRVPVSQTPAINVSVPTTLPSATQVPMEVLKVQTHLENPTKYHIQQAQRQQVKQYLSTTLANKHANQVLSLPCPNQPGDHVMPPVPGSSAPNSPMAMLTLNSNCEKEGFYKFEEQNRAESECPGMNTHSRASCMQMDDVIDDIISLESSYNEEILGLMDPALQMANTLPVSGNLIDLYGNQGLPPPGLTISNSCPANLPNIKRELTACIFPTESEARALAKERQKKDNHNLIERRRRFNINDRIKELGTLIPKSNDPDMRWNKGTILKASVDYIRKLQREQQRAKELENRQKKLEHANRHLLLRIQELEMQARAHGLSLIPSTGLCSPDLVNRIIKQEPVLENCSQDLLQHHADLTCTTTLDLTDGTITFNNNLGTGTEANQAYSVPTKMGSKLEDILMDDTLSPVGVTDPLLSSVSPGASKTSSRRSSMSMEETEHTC
FBW7 act = FBW7 E3 ligase activators, primary screen, biochemical, AlphaScreen, human; F-box/WD repeat-containing protein 7 (Homo sapiens), Q969H0; AlphaScreen FBW7–phospho-cyclin E peptide binding, activator screen; normalized activity (activation), % at 26.1 µM; 0.13% of 650,000 active; AID 1259310, 2017; in the data active = normalized activity above about 1.9%;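 also: purified mutant Fbw7 with reduced substrate affinity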
GPR151 activ = activators of human GPR151, primary screen, cell-based, PathHunter beta-arrestin, luminescence; activation, % at 11.2 µM; 1% of 650,000 active; AID 1508602, 2020; PathHunter beta-arrestin GPR151 cells; in the data active = activation above about 4.9%
TEAD-YAP block = TEAD-YAP interaction inhibition, primary screen, TEAD-YAP interaction inhibitor project, luminescence, HEK-TIYL cells. TEAD-Gal4/YAP UAS-luciferase luminescence. inhibition, % at 9.12 µM. 1.4% of 640,000 active. AID 1259422, 2018; in the data active = inhibition above about 32%
Hits are given with their value.

What do the screens show for `O=C(CSc1nnc2ncccn12)N1CCN(C(=O)c2ccco2)CC1`?
MITF primary: inactive; FBW7 act: inactive; GPR151 activ: inactive; TEAD-YAP block: inactive

How did Cn1cc(-c2cccc3cnc(Nc4ccc(-n5cnc(N6CCOCC6)n5)cc4)nc23)cn1 do in these assays?
MITF primary: inactive; FBW7 act: inactive; GPR151 activ: inactive; TEAD-YAP block: inactive

What do the screens show for `O=[N+]([O-])c1cc(Br)c(Nc2ccccc2)c([N+](=O)[O-])c1`?
MITF primary: inactive; FBW7 act: inactive; GPR151 activ: inactive; TEAD-YAP block: 40

What do the screens show for `COC(=O)c1ccc(C=Nc2ccc3c(c2)OCCO3)cc1`?
MITF primary: inactive; FBW7 act: inactive; GPR151 activ: inactive; TEAD-YAP block: 62

How did CCOc1cc(/C=N/N=C(N)N)ccc1OCc1ccccc1 do in these assays?
MITF primary: inactive; FBW7 act: inactive; GPR151 activ: inactive; TEAD-YAP block: 40

Results for O=C(NCc1nc2ccccc2[nH]1)c1ccnc(-c2ccc(N3CCOCC3)nc2)c1 ?
MITF primary: inactive; FBW7 act: inactive; GPR151 activ: inactive; TEAD-YAP block: 32

What do the screens show for `COc1ccc(C2Nc3ccc(C(=O)c4ccccc4)cc3NC3=C2C(=O)CCC3)cc1OC` (centres undefined)?
MITF primary: inactive; FBW7 act: inactive; GPR151 activ: inactive; TEAD-YAP block: 59

What do the screens show for `C/C(=N\NC(=O)c1cccc(Cl)c1)c1ccc([N+](=O)[O-])o1`?
MITF primary: inactive; FBW7 act: inactive; GPR151 activ: inactive; TEAD-YAP block: inactive

What do the screens show for `O=C1C(Cl)=C(N2CCOCC2)C(=O)N1c1cc(Cl)ccc1Cl`?
MITF primary: inactive; FBW7 act: inactive; GPR151 activ: inactive; TEAD-YAP block: inactive

How did Cc1ccc(Nc2nc3cc(C)ccc3nc2NS(=O)(=O)c2ccc(C)cc2)cc1 do in these assays?
MITF primary: inactive; FBW7 act: inactive; GPR151 activ: inactive; TEAD-YAP block: inactive

Results for Nc1cccc(-c2nc(NCCCN3CCCC3=O)c3ncn(-c4ccccc4)c3n2)c1 ?
MITF primary: inactive; FBW7 act: inactive; GPR151 activ: inactive; TEAD-YAP block: 59

What do the screens show for `O=C(COc1cccc(Cl)c1)NC(c1ccccc1)c1ccccc1`?
MITF primary: inactive; FBW7 act: inactive; GPR151 activ: inactive; TEAD-YAP block: inactive

Results for CCOc1cc(C(NC(=O)CC)c2cc([N+](=O)[O-])c3cccnc3c2O)ccc1O (centres undefined) ?
MITF primary: 54; FBW7 act: inactive; GPR151 activ: inactive; TEAD-YAP block: inactive

What do the screens show for `O=C1N[C@@H](Cc2cnc[nH]2)C(=O)N2CCN(C(=O)NC3CCCCC3)C[C@H]12`?
MITF primary: inactive; FBW7 act: inactive; GPR151 activ: inactive; TEAD-YAP block: inactive

Results for COc1ccc(/C=C/c2nc3ccccc3n2C)cc1 ?
MITF primary: inactive; FBW7 act: inactive; GPR151 activ: inactive; TEAD-YAP block: 98

What do the screens show for `Cc1cccc2nc(-c3cccnc3)c(NC3CCCC3)n12`?
MITF primary: inactive; FBW7 act: inactive; GPR151 activ: inactive; TEAD-YAP block: inactive

Results for OCC1CCCN1c1cc(Nc2ccc(N3CCOCC3)cc2)ncn1 (centres undefined) ?
MITF primary: inactive; FBW7 act: inactive; GPR151 activ: inactive; TEAD-YAP block: inactive

What do the screens show for `COc1ccc(Cl)cc1S(=O)(=O)NC(C)c1ccccc1` (centres undefined)?
MITF primary: inactive; FBW7 act: inactive; GPR151 activ: inactive; TEAD-YAP block: inactive

How did NNC(=O)/C(=C/c1ccc2c(c1)OCO2)NC(=O)c1ccccc1Cl do in these assays?
MITF primary: inactive; FBW7 act: inactive; GPR151 activ: inactive; TEAD-YAP block: inactive

What do the screens show for `CCOc1ccc(NC(=O)CS/C(NC(=O)c2ccccc2)=C(\C#N)C(CC(=O)c2ccccc2)c2ccccc2Cl)cc1` (centres undefined)?
MITF primary: inactive; FBW7 act: inactive; GPR151 activ: inactive; TEAD-YAP block: inactive

What do the screens show for `Cc1cc(C)c(C(=O)Nc2ccc(OCc3ccccc3)cc2)c(C)c1`?
MITF primary: inactive; FBW7 act: inactive; GPR151 activ: inactive; TEAD-YAP block: inactive

How did Cc1cc(N)n(-c2ccccc2C(F)(F)F)n1 do in these assays?
MITF primary: inactive; FBW7 act: inactive; GPR151 activ: inactive; TEAD-YAP block: inactive

Results for COc1cccc(C(=O)/C=C/Nc2cccc(O)c2)c1 ?
MITF primary: inactive; FBW7 act: inactive; GPR151 activ: inactive; TEAD-YAP block: 97.4

Results for CCn1ncc(Cl)c1C(=O)Nc1cc(Cl)ccc1Cl ?
MITF primary: inactive; FBW7 act: 1.9; GPR151 activ: inactive; TEAD-YAP block: inactive

What do the screens show for `CN1CCN(Cc2cc(COCc3ccccc3)c3cccnc3c2O)CC1`?
MITF primary: 101; FBW7 act: inactive; GPR151 activ: inactive; TEAD-YAP block: 74

How did CCOC(=O)CC1COCCN1Cc1cn[nH]c1-c1ccc2cc(OC)ccc2c1 (centres undefined) do in these assays?
MITF primary: inactive; FBW7 act: inactive; GPR151 activ: inactive; TEAD-YAP block: 46

How did OCc1ccc(-c2cnn3c(NCc4ccc(F)cc4)ccnc23)cc1 do in these assays?
MITF primary: inactive; FBW7 act: inactive; GPR151 activ: inactive; TEAD-YAP block: inactive

Results for COc1cccc(/C=N/NC(=S)Nc2cccnc2)c1 ?
MITF primary: inactive; FBW7 act: inactive; GPR151 activ: inactive; TEAD-YAP block: inactive

What do the screens show for `Cc1cc(C)cc(NC(=O)c2cc3ccccc3o2)c1`?
MITF primary: inactive; FBW7 act: inactive; GPR151 activ: inactive; TEAD-YAP block: inactive

What do the screens show for `COc1ccc(O)c(/C=N/NC(=S)Nc2cccnc2)c1`?
MITF primary: 91; FBW7 act: inactive; GPR151 activ: inactive; TEAD-YAP block: inactive

Results for O=C(CCc1csc(NC(=O)c2ccccc2)n1)NCCc1ccccc1 ?
MITF primary: inactive; FBW7 act: inactive; GPR151 activ: inactive; TEAD-YAP block: inactive

What do the screens show for `Oc1ccc(N=Nc2ncn[nH]2)c(O)c1`?
MITF primary: 91.6; FBW7 act: inactive; GPR151 activ: inactive; TEAD-YAP block: inactive

How did Nc1ccc(-c2nc3cc(N)ccc3s2)cc1 do in these assays?
MITF primary: inactive; FBW7 act: inactive; GPR151 activ: inactive; TEAD-YAP block: 47

How did CC1CC(C)C[N+](=C2C=C(N3CCCC3)CC(C)(C)C2)C1 (centres undefined) do in these assays?
MITF primary: inactive; FBW7 act: inactive; GPR151 activ: inactive; TEAD-YAP block: 77

What do the screens show for `CCOC(=O)/C=c1\s/c(=C\c2ccc(F)cc2)c(=O)n1CC(N)=O`?
MITF primary: inactive; FBW7 act: inactive; GPR151 activ: inactive; TEAD-YAP block: inactive

Results for NS(=O)(=O)c1ccc(CCNc2ncnc3sc(-c4ccccc4)cc23)cc1 ?
MITF primary: inactive; FBW7 act: inactive; GPR151 activ: inactive; TEAD-YAP block: 42.1

Results for Cc1cc(NC(=O)c2ccc3c(c2)OCCO3)no1 ?
MITF primary: inactive; FBW7 act: inactive; GPR151 activ: inactive; TEAD-YAP block: 79.2

Results for COc1ccc(CN2CCN(C(=O)c3ccc(S(=O)(=O)c4ccc(F)cc4)c([N+](=O)[O-])c3)CC2)c(OC)c1OC ?
MITF primary: inactive; FBW7 act: inactive; GPR151 activ: inactive; TEAD-YAP block: 43

How did CCCOC(=O)c1ccc(NS(=O)(=O)c2ccc(NC(C)=O)cc2)cc1 do in these assays?
MITF primary: inactive; FBW7 act: inactive; GPR151 activ: inactive; TEAD-YAP block: inactive
